Sampled rows, rich in hits. Any-hit rate of the full collection: about 2.8%.
POLI inh = qHTS for Inhibitors of Polymerase Iota; DNA polymerase iota (Homo sapiens), Q9UNA4; hit rate 1% among 390,000; Pol iota fluorescent replication assay, 10 min; Potency, µM (series often up to 115 µM), actives largely listed as inhibitors; AID 588590, 2011
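Fluorescent replication assay read twice, at 0 min and 10 min after adding 50 nM (final) substrate. Enzyme (10 nM) and compounds were first incubated 15 min at room temperature; enzyme-free buffer wells were negative controls.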
Pol kappa inh = qHTS for Inhibitors of Polymerase Kappa | Potency, µM (series often up to 107 µM), most hits filed as inhibitors | DNA polymerase kappa (Homo sapiens), Q9UBT6 | purified Pol kappa, fluorescent DNA synthesis assay, 10 min | hit rate 0.53% among 400,000
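10 nM Pol kappa was preincubated with compounds for 15 min at room temperature. Reaction started with 50 nM (final) substrate. Fluorescence read kinetically at 0 and 10 min.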
PI5P4Ka inh = qHTS for Inhibitors of phosphatidylinositol 5-phosphate 4-kinase (PI5P4K). max response, %. Phosphatidylinositol 5-phosphate 4-kinase type-2 alpha (Homo sapiens), P48426. PI5P4Kalpha enzyme, ADP-Glo luminescence, 60 min; active compounds read low. hit rate 1.2% among 330,000. AID 652105, 2013; active means max response of -50% or lower; inconclusive means between -30% and -50%; inactive means -30% or higher; further: value at the top dose of about 77 µM
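Enzyme plus substrate dispensed, test compounds pinned in, then ATP (5 microM final) added. After 60 min at RT, ADP-Glo reagent 1 for 45 min and reagent 2 for 30 min preceded luminescence imaging.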
Pol eta inh = qHTS for Inhibitors of Polymerase Eta. DNA polymerase eta (Homo sapiens), Q9Y253. recombinant Pol eta, fluorescent DNA replication assay. Potency, µM (top dose mostly 114 µM), most hits filed as inhibitors. hit rate 1.2% among 390,000. AID 588591, 2011
Target sequence (Q9Y253 whole entry, looked up): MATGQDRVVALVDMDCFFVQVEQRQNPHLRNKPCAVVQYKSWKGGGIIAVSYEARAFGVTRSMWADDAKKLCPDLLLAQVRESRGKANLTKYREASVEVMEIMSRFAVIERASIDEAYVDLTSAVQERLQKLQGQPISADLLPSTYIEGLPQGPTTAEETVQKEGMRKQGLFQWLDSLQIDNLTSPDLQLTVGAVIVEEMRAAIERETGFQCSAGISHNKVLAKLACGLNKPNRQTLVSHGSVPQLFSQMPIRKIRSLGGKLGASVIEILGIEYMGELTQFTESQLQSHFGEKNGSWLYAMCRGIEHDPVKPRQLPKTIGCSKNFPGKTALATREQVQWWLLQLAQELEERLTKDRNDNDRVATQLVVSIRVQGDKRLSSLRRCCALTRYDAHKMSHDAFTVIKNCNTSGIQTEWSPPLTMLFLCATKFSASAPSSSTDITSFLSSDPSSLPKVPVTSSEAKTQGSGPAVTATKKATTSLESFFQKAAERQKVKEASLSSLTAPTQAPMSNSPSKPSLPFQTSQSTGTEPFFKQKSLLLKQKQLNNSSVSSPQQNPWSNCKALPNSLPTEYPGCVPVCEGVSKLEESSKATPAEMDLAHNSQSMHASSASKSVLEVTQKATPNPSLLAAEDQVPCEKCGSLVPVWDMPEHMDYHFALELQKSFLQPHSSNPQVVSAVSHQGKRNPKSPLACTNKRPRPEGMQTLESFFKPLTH
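Pol eta at 10 nM preincubated with compounds 15 min at room temperature; reaction started with fluorescent substrate (50 nM final) and read kinetically at 0 and 10 min.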
WRN inhibitor = qHTS for Inhibitors of WRN Helicase | Bifunctional 3'-5' exonuclease/ATP-dependent helicase WRN (Homo sapiens), Q14191 | Potency, µM (top dose mostly 114 µM), most hits filed as inhibitors | WRN helicase unwinding, fluorescent forked duplex, kinetic | hit rate 0.46% among 360,000; further: nearly all actives have a fitted effect of over 55% in size
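Primary qHTS, 1536-well format. 20 nM WRN + compound, 15 min RT; start with 100 nM forked fluorophore/quencher duplex, 2 mM ATP (final); kinetic read ex 525/em 598 nm.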
Pol beta inh = qHTS Assay for Inhibitors of DNA Polymerase Beta; P06746; Pol beta primer extension/strand displacement, fluorescence kinetic; Potency, µM (highest dose often 114 µM), most hits filed as inhibitors; hit rate 1.3% among 340,000
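10 nM enzyme + cpd, 15 min RT; start with substrate 50 nM final; read 0 min and after 10 min RT. Corrected, normalized data; 4-parameter Hill curve fit.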
A number is an active result; 0 = inactive; ? = inconclusive; - = not tested or not shown; [ ] = dose if it differs, or a comment. Unless noted, the call rests on the fitted dose curve; in most records, active means well fitted curve in the direction sought with a large enough effect; inconclusive means small, poorly fitted or top-dose-only effect, or another doubt; inactive means no such curve, though single readings can be large; an effect the other way counts as inactive or inconclusive.

SMILES | POLI inh | Pol kappa inh | PI5P4Ka inh | Pol eta inh | WRN inhibitor | Pol beta inh
COc1ccc(S(=O)(=O)N2CCOCC2)cc1NC(=O)CSc1nnc2n1CCCCC2 | 0 | 0 | 0 | 0 | 0 | -
O=C(Cc1cccc2ccccc12)N/N=C/c1ccc(F)cc1 | 0 | 0 | - | 0 | 0 | 0
COc1cccc(OCc2cc(C(=O)NCc3cnc4ccccn34)no2)c1 | 0 | 0 | 0 | 0 | 0 | 0
COc1ccc(-c2nn(-c3ccccc3)cc2C2CC(c3cccs3)=NN2C(=O)CCC(=O)O)cc1 (stereo unspecified) | 0 | 0 | 0 | 0 | 0 | 0
Cc1ccc2c(c1)c1nnc(SCC(=O)Nc3cccc(Cl)c3C)nc1n2CC(=O)O | 0 | 0 | 0 | 79µM | ? | 22µM
COc1ccc(OC)c(NC(=O)c2nnn(CC(=O)Nc3ccc4c(c3)OCO4)c2N)c1 | 0 | 0 | 0 | 16µM | 0 | ?
COc1ccccc1CC(=O)NO | 0 | 0 | - | - | - | -
CC1(C)N([O-])C2=C(CCCC2)[N+]1=O | ? | ? | 0 | 22.4µM | 0 | 25.1µM
CC1=C(C(=O)OCc2ccccc2)C(c2ccc(Cl)cc2)NC(=O)N1CCCC(=O)O (stereo unspecified) | 0 | 0 | -99.5 | 0 | 0 | 0
Cc1cc(-c2ccccc2)c2c(=O)[nH][nH]c2n1 | 79µM | 0 | 0 | 0 | 0 | 0
COc1ccc(NC(=O)C2(S(=O)(=O)c3ccc(C)cc3)CC2)cc1OC | 0 | 0 | 0 | 0 | 0 | 0
CCCCC[C@H](C)N1C[C@@H](COCc2ccccc2)Oc2cc(N3CCC[C@H]3C(N)=O)ccc2S1(=O)=O | - | - | 0 | - | 0 | -
O=C1/C(=C\c2ccco2)SC(=S)N1Cc1ccccc1 | 0 | 0 | 0 | ? | 0 | ?
Cc1ccc(N2C(=O)/C(=C\c3ccco3)SC2=S)cc1 | ? | 79µM | ? | ? | ? | 45µM
CCCCC1=NN2CCS(=O)(=O)N=C2S1 | 0 | 0 | 0 | 0 | 0 | 0
CN(C)c1ccc(/C=C2\C(=N)N3N=C(CC(=O)N4CCCCC4)SC3=NC2=O)cc1 | 50µM | ? | ? | ? | ? | ?
CCOC(=O)c1c(S(=O)(=O)N2CCC(C(=O)NCc3cccc(OC)c3)CC2)c(C)n(C)c1C | 0 | 0 | - | 0 | - | 0
C=CC[n+]1c(/C=C2\C=Cc3cc(C)ccc3N2CC)ccc2ccccc21 | ? | ? | 0 | ? | 50.1µM | 31.6µM
Cc1ccc2c(CNCCc3ccccc3)c(C(=O)O)n(Cc3ccccc3C)c2c1 | 0 | 0 | - | 0 | - | 0
Oc1cccc(C=Nc2cccc3ccccc23)c1O | 11µM | 35µM | -90 | 0 | 0[11.6 µM] | 8.9µM
CC1=C(C(=O)OCc2ccccc2)C(c2ccccc2OS(=O)(=O)c2ccc([N+](=O)[O-])cc2)NC(=O)N1CCCC(=O)O (stereo unspecified) | 0 | 0 | -64 | 0 | 0 | -
Cc1nc(-c2ccccc2)sc1C1(C)CC(c2ccc(OC(F)(F)F)cc2)=NO1 (stereo unspecified) | 0 | 0 | 0 | 0 | 0 | 0
COc1ccccc1N1CCN(Cc2cc(=O)oc3cc(C)cc(C)c23)CC1 | - | - | 0 | - | 0 | -
Cc1ccc(-c2nn3c(C)nnc3s2)cc1NC(=O)c1ccc(-c2cccc(Cl)c2)o1 | 32µM | 0 | -53 | ? | 50µM | 7.1µM
Cc1ccc2nc(-c3ccc(NC(=O)c4ccco4)cc3)[nH]c2c1 | ? | 0 | - | ? | 0 | 25.1µM
COc1c(Br)cc(/C=N/n2c(-c3ccccc3)n[nH]c2=S)c(O)c1Br | ? | 2µM | -55.1 | 79.4µM | ? | 3.55µM
Cc1c(NC(=O)/C(C#N)=C/c2ccc(-c3ccc(Cl)c(Cl)c3)o2)c(=O)n(-c2ccccc2)n1C | 0 | 0 | 0 | 0 | 0 | 0
Oc1ccccc1/C=N/n1c(-c2ccccc2)n[nH]c1=S | 0 | 0 | 0 | 0 | 0 | 0
CC(=O)c1ccc(NC(=O)Cn2c3ncccc3c(=O)n2-c2ccc(C)cc2)cc1 | 0 | 0 | - | 0 | - | 0

Screens (PubChem BioAssay)
